Experiment: adipocyte viability effects, profiling panel, cell-based, 3T3-L1 adipocytes, calcein-AM fluorescence, 48 h, basal (AID 1163)
Settings: 3T3-L1 adipocytes viability, higher = more signal
Also: test concentration not given here.

Row | Compound | z-score
1 | CCCCC(O)C1C=CC2C(=O)N(c3ccccc3)C(=O)C2N1Nc1ccc([N+](=O)[O-])cc1 (stereo not given) | -0.229
2 | C=CCNC(=O)[C@@H]1[C@H]2C(=O)O[C@H](c3ccccc3)[C@H](c3ccccc3)N2[C@H](c2ccc(OCCO)cc2)[C@@]12C(=O)Nc1ccc(C#CC3(O)CCCCCC3)cc12 | 1.84
3 | CN1C(=O)C2C(C1=O)C1C=C(c3ccc(CO)cc3)C2C(C2CC2)N1C (stereo not given) | 1.29
4 | COC(=O)[C@@]1(Cc2ccc(F)cc2)[C@H]2c3cc(C(=O)N4CCCC4)n(Cc4ccccn4)c3C[C@H]2CN1C(=O)c1ccccc1 | -0.0559
5 | NC(=O)N1C(=O)C2C(C1=O)C1C=C(CCCO)C2C(c2ccc(CN3CCCC3)cc2)N1Cc1cc2c(cc1Br)OCO2 (stereo not given) | 0.201
6 | CCCCN1CC=CC23O[C@@H]4/C=C\CCCOC(=O)C4[C@H]2C(=O)N(C(CO)C(C)C)[C@@H]3C1=O (stereo not given in full) | 0.265
7 | O=C1O[C@H](c2ccccc2)[C@H](c2ccccc2)N2[C@H]1[C@@H](C(=O)N1CCN(c3ncccn3)CC1)[C@]1(C(=O)Nc3ccc(C#CCCO)cc31)[C@H]2c1ccc(O)cc1 | 0.255
8 | O=C1NC(=O)C2C1C=CC(C(O)c1ccc([N+](=O)[O-])cc1)N2Nc1ccccn1 (stereo not given) | -0.379
9 | O=C1C2C=CC(C(O)c3ccc([N+](=O)[O-])cc3)N(Nc3ccccc3F)C2C(=O)N1c1ccccc1 (stereo not given) | -0.923
10 | COc1ccc([Si](C)(C)[C@@H]2[C@@H](CC(=O)N(CCO)Cc3ccccc3)O[C@]3(C(=O)N(Cc4ccc(I)cc4)c4ccccc43)[C@H]2C)cc1 | 0.909
11 | CN1C(=O)C2C(C1=O)C1C=C(CCCO)C2C(C2CC2)N1Cc1cccc(OC(F)(F)F)c1 (stereo not given) | 0.116
12 | CCOC(=O)C[C@H]1[C@H](OC(=O)c2cc3ccccc3oc2=O)[C@@H](NC(=O)CC(C)C)c2cc(OCCCO)ccc2N1C(=O)Cc1ccc(OC)cc1 | 0.967
13 | NC(=O)N1C(=O)C2C(C1=O)C1C=C(CCCO)C2C(C2CC2)N1Cc1sc2ccccc2c1Cl (stereo not given) | 0.66
14 | COCCn1c(C(=O)N(C)C)cc2c1C[C@H]1CN(C(=O)c3ccccc3)[C@@](Cc3ccc(OC)cc3)(C(=O)OC)[C@@H]21 | -0.61

Experiment: HepG2 cell viability effects, profiling panel, calcein-AM fluorescence, 48 h, basal (AID 1164)
Settings: higher = more signal

Row | Compound | z-score
15 | CCCNC(=O)[C@@]1(Sc2ccc(C)cc2)CC(=O)N(Cc2ccccc2Cl)[C@@H]1c1ccc(CO)cc1I | 1.01
16 | C=CCN1Cc2ccccc2[C@H]2OC(c3ccc(OCCCO)cc3)=N[C@@]2(CCS(=O)(=O)c2ccccc2)C1=O | -0.37
17 | [N-]=[N+]=Nc1ccccc1C[C@]1(C(=O)N2CCOCC2)N=C(c2ccc(OCCCO)cc2)O[C@H]1c1ccccc1N=[N+]=[N-] | -0.621
18 | C[C@]1(C(=O)O)c2ccccc2C(=O)N(Cc2cc(F)cc(C(F)(F)F)c2)[C@H]1c1ccc(CO)cc1 | -0.577
19 | CC(C)c1nc2cc(Br)ccc2c(=O)o1 | -1.32
20 | CN(C)CCCC[C@@H]1NC(=O)[C@H]2C[C@@H](C(=O)O)[C@@H](c3ccc(O)cc3)N2C1=O | 0.326
21 | CN1C(=O)C2C(C3CC3)C=C3CN(Cc4cccc(Cl)c4)[C@@H]([C@@H](O)Cc4ccccc4)C3C2C1=O (stereo not given in full) | 0.506
22 | C=CCC(OC(C)=O)[C@@H]1[C@@H](N(Cc2ccc(-c3cccc(C(F)(F)F)c3)o2)C(=O)c2ccc(-c3ccccc3)cc2)c2cc(OCCCO)ccc2N1C(=O)c1ccc2ccccc2c1 (stereo not given in full) | 0.612
23 | CCCCC(O)C1C=CC2C(=O)N(c3ccccc3)C(=O)C2N1Nc1ccc(C#N)cc1 (stereo not given) | 1.2
24 | NC(=O)N1C(=O)C2C(C1=O)C1C=C(CCCO)C2C(c2ccc(CN3CCCC3)cc2)N1Cc1sc2ccccc2c1Cl (stereo not given) | -0.389
25 | CC(C)=CCCC(C)=CC(O)C1C=CC2C(=O)NC(=O)C2N1Nc1ccccn1 (stereo not given) | 1.29
26 | Cc1ccc(S[C@]2(C(=O)NCCCN(C)C)CC(=O)N(C3Cc4ccccc4C3)[C@@H]2c2ccc(CO)cc2I)cc1 | -0.563
27 | COc1ccc(C#Cc2ccc3c(c2)[C@]2(C(=O)N3)[C@H](C(=O)O)[C@H]3C(=O)O[C@H](c4ccccc4)[C@H](c4ccccc4)N3[C@@H]2c2ccccc2OCCO)cc1 | -2.52
28 | COc1ccc(CCNC(=O)[C@@H]2c3ccccc3C(=O)N(Cc3ccccc3OC)[C@H]2c2ccc(CO)cc2)cc1 | -0.147
29 | C=CCC(OC(C)=O)[C@@H]1[C@@H](N(Cc2cccc3ccccc23)C(=O)Cc2ccc(OC)cc2)c2cc(OCCCO)ccc2N1C(=O)Cc1ccc2ccccc2c1 (stereo not given in full) | -0.472
30 | CC(C)(C)OC(=O)CC[C@@]1(C(=O)NCCN2CCOCC2)N=C(c2ccc(OCCCO)cc2)O[C@@H]1c1ccccc1CN=[N+]=[N-] | 0.463
31 | CC(C)NC(=O)[C@@]1(C)c2ccccc2C(=O)N(Cc2ccccc2)[C@H]1c1ccc(CO)cc1 | 1.41
32 | CN(C)c1ccc(C(O)C2C=CC3C(=O)N(Cc4ccccc4)C(=O)C3N2n2cnnc2)cc1 (stereo not given) | 2.13

Row | Compound | z-score
33 | COc1ccc(C(=O)Nc2ccc(CN3C(=O)[C@@]4(O[C@@H](CCn5cc(CCO)nn5)[C@H]([Si](C)(C)c5ccc(OC)cc5)[C@H]4C)c4ccccc43)cc2)cc1 | -3.14
34 | CC(C)C[C@H]1NC(=O)C([C@@H](C)OCc2ccccc2)NC(=O)[C@@]23C(=O)N[C@@H](Cc4ccccc4)C2[C@H](C)[C@@]2(C)O[C@H]2C3/C=C/C/C=C\CNC1=O (stereo not given in full) | -0.3
35 | COc1ccc([Si](C)(C)[C@@H]2[C@@H](CC(=O)N3CCC[C@H]3CO)O[C@]3(C(=O)N(Cc4cccc(N5CCCCC5=O)c4)c4ccccc43)[C@H]2C)cc1 | -1.35
36 | CO[C@H]1O[C@H](CO)[C@@H](OC(=O)Nc2ccccc2-c2ccccc2)[C@H](OC(=O)Nc2ccccc2)[C@H]1OC(=O)Nc1ccccc1 | -1.74
37 | CCCCC(O)C1C=CC2C(=O)N(c3ccccc3)C(=O)C2N1Nc1ccc([N+](=O)[O-])cc1 (stereo not given) | 0.0784
38 | C=CCNC(=O)[C@@H]1[C@H]2C(=O)O[C@H](c3ccccc3)[C@H](c3ccccc3)N2[C@H](c2ccc(OCCO)cc2)[C@@]12C(=O)Nc1ccc(C#CC3(O)CCCCCC3)cc12 | -1.39
39 | CN1C(=O)C2C(C1=O)C1C=C(c3ccc(CO)cc3)C2C(C2CC2)N1C (stereo not given) | -0.799
40 | COC(=O)[C@@]1(Cc2ccc(F)cc2)[C@H]2c3cc(C(=O)N4CCCC4)n(Cc4ccccn4)c3C[C@H]2CN1C(=O)c1ccccc1 | -0.347
41 | NC(=O)N1C(=O)C2C(C1=O)C1C=C(CCCO)C2C(c2ccc(CN3CCCC3)cc2)N1Cc1cc2c(cc1Br)OCO2 (stereo not given) | -0.623
42 | CCCCN1CC=CC23O[C@@H]4/C=C\CCCOC(=O)C4[C@H]2C(=O)N(C(CO)C(C)C)[C@@H]3C1=O (stereo not given in full) | -0.0249
43 | O=C1O[C@H](c2ccccc2)[C@H](c2ccccc2)N2[C@H]1[C@@H](C(=O)N1CCN(c3ncccn3)CC1)[C@]1(C(=O)Nc3ccc(C#CCCO)cc31)[C@H]2c1ccc(O)cc1 | 0.775
44 | O=C1NC(=O)C2C1C=CC(C(O)c1ccc([N+](=O)[O-])cc1)N2Nc1ccccn1 (stereo not given) | -0.357
45 | O=C1C2C=CC(C(O)c3ccc([N+](=O)[O-])cc3)N(Nc3ccccc3F)C2C(=O)N1c1ccccc1 (stereo not given) | -1.16
46 | COc1ccc([Si](C)(C)[C@@H]2[C@@H](CC(=O)N(CCO)Cc3ccccc3)O[C@]3(C(=O)N(Cc4ccc(I)cc4)c4ccccc43)[C@H]2C)cc1 | -1.59
47 | CN1C(=O)C2C(C1=O)C1C=C(CCCO)C2C(C2CC2)N1Cc1cccc(OC(F)(F)F)c1 (stereo not given) | -0.814
48 | CCOC(=O)C[C@H]1[C@H](OC(=O)c2cc3ccccc3oc2=O)[C@@H](NC(=O)CC(C)C)c2cc(OCCCO)ccc2N1C(=O)Cc1ccc(OC)cc1 | 0.535
49 | NC(=O)N1C(=O)C2C(C1=O)C1C=C(CCCO)C2C(C2CC2)N1Cc1sc2ccccc2c1Cl (stereo not given) | 0.839
50 | COCCn1c(C(=O)N(C)C)cc2c1C[C@H]1CN(C(=O)c3ccccc3)[C@@](Cc3ccc(OC)cc3)(C(=O)OC)[C@@H]21 | 0.33

— PubChem BioAssay
